Legend:
[1] = target: Fibroblast growth factor receptor 4 (Homo sapiens) (UniProt P22455); details: at 1 µM;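 note: reported figure is the averaged percent inhibition of FGFR4, from the GSK PKIS kinase screening panel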
[2] = target: Tyrosine-protein kinase Fgr (Homo sapiens) (UniProt P09769); details: at 0.1 µM
[3] = target: Tyrosine-protein kinase Fgr (Homo sapiens) (UniProt P09769); details: at 1 µM
[4] = target: Vascular endothelial growth factor receptor 1 (Homo sapiens) (UniProt P17948); details: at 0.1 µM
Chain of Vascular endothelial growth factor receptor 1 (Homo sapiens) (P17948 whole entry): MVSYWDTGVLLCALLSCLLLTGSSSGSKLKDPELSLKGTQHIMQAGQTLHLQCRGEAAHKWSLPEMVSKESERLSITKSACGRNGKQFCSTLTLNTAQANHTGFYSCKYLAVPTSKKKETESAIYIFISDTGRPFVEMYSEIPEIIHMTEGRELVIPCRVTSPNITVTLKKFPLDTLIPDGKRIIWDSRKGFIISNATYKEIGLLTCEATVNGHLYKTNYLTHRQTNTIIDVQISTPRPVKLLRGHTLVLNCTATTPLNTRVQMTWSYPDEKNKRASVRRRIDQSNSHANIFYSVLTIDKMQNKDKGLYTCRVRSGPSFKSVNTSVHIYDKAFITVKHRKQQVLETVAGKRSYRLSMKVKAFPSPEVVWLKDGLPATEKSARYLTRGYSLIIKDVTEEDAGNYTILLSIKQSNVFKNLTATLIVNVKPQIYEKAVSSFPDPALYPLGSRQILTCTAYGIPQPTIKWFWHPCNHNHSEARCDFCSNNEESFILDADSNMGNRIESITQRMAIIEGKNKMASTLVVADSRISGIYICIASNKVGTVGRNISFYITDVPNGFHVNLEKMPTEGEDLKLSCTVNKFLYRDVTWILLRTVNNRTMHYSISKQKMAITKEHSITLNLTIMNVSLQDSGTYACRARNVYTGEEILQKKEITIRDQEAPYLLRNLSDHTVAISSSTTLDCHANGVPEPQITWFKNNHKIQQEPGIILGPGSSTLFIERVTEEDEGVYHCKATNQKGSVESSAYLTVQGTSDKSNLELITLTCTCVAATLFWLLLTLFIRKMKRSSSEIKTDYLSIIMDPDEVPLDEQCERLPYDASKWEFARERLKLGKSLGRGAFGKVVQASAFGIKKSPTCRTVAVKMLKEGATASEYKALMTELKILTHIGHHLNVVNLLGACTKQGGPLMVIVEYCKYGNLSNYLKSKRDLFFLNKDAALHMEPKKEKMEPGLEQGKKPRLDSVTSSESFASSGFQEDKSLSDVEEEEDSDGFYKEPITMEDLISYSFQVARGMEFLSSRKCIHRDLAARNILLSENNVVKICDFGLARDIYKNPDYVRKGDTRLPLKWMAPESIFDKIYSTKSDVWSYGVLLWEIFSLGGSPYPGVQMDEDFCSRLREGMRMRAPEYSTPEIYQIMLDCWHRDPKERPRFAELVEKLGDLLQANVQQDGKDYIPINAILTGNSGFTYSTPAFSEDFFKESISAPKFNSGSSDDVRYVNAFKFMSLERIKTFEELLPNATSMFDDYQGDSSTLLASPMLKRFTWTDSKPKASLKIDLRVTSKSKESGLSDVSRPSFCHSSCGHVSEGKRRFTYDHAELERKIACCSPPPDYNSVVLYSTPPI

[5] = target: Vascular endothelial growth factor receptor 1 (Homo sapiens) (UniProt P17948); details: at 1 µM
[6] = target: Receptor-type tyrosine-protein kinase FLT3 (Homo sapiens) (UniProt P36888); details: at 0.1 µM
[7] = target: Receptor-type tyrosine-protein kinase FLT3 (Homo sapiens) (UniProt P36888); details: at 1 µM
[8] = test system: T1, Receptor-type tyrosine-protein kinase FLT3 (Homo sapiens), P36888 [D835Y]; details: at 0.1 µM
T1 sequence (whole entry): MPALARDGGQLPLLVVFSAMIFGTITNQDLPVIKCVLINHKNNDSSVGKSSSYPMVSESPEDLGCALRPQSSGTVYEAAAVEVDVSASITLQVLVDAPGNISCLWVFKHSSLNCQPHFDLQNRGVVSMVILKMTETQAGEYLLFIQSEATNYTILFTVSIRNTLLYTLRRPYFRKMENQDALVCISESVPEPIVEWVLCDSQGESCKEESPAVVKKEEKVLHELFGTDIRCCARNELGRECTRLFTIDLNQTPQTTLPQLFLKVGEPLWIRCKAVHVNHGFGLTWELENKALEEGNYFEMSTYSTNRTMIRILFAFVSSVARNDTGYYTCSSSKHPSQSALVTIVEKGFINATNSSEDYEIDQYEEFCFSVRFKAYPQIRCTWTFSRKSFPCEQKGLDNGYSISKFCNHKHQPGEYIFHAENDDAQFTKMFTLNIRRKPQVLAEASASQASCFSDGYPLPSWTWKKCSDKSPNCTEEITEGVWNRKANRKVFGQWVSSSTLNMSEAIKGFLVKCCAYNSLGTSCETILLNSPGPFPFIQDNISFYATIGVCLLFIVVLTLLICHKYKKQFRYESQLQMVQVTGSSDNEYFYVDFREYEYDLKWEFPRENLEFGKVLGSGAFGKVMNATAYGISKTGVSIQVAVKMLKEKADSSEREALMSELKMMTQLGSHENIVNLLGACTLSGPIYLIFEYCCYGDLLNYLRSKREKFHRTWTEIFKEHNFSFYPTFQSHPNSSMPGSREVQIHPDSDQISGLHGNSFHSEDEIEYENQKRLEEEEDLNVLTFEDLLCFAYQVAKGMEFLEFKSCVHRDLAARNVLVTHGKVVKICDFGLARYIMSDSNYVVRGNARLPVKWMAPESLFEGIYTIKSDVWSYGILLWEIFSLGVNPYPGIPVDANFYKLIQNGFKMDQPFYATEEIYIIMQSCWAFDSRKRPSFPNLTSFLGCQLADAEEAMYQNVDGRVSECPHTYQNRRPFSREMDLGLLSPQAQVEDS

[9] = target: Non-receptor tyrosine-protein kinase TYK2 (Homo sapiens) (UniProt P29597); details: at 1 µM;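 note: values are mean percent inhibition of TYK2 kinase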
Chain of Non-receptor tyrosine-protein kinase TYK2 (Homo sapiens) (P29597 whole entry): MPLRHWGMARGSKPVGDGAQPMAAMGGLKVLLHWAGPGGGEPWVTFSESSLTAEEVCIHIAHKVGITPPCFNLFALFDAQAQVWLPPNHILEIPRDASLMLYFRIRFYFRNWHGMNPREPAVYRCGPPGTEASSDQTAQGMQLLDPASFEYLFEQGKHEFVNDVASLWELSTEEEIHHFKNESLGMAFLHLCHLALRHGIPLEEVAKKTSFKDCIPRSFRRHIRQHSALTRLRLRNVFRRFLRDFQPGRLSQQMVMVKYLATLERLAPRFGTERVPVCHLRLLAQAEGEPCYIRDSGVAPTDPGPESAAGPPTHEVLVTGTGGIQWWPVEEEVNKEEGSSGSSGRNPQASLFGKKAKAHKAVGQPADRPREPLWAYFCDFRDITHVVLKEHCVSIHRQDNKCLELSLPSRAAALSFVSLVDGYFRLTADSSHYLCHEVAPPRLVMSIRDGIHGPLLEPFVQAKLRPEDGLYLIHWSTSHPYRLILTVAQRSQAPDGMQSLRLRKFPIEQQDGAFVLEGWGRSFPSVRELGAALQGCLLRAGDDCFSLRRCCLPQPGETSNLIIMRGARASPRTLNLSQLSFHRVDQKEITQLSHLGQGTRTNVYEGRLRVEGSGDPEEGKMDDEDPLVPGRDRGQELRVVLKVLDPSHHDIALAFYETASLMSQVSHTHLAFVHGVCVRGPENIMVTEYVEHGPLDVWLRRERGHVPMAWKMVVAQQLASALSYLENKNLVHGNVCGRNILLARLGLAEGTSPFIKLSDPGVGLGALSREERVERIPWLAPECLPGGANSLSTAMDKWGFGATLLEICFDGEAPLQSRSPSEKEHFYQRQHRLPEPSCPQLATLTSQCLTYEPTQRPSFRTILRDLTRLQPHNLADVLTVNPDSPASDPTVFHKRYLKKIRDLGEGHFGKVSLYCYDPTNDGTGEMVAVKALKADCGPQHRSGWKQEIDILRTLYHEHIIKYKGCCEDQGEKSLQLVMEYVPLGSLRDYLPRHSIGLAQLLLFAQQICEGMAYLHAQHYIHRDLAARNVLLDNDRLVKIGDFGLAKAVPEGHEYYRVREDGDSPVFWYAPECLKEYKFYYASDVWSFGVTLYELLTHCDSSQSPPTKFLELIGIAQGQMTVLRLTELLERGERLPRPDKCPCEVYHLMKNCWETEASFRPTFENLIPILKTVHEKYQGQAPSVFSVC

[10] = target: T2, Tyrosine-protein kinase receptor TYRO3 (Homo sapiens) (UniProt Q06418); details: at 0.1 µM;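 note: reported percentages are averaged inhibition values of TYRO3 kinase activity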
T2 sequence (whole entry): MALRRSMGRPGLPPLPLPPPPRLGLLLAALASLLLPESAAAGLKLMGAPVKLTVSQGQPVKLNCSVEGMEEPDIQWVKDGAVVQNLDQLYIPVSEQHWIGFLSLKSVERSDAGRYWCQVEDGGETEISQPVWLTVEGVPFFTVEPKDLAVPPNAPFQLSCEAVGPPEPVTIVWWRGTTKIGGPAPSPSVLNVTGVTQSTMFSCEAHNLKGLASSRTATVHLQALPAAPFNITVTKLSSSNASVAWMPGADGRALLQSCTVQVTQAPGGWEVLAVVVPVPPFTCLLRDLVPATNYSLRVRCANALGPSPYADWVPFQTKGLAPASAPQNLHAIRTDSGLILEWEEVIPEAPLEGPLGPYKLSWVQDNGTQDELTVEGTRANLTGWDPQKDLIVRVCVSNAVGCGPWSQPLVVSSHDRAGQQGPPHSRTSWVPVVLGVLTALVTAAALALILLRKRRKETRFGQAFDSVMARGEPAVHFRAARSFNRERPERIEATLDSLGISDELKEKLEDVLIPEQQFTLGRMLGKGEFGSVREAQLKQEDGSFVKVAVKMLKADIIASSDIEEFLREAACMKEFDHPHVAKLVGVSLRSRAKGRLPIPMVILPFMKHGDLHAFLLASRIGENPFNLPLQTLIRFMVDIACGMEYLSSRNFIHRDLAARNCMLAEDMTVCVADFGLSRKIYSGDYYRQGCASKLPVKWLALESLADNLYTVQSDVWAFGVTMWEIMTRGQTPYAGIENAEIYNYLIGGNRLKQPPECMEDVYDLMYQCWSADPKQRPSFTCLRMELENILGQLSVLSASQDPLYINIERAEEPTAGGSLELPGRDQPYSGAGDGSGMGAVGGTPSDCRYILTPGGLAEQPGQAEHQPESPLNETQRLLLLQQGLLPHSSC

Chain of Tyrosine-protein kinase Fgr (Homo sapiens) (P09769 2-529 limits assumed): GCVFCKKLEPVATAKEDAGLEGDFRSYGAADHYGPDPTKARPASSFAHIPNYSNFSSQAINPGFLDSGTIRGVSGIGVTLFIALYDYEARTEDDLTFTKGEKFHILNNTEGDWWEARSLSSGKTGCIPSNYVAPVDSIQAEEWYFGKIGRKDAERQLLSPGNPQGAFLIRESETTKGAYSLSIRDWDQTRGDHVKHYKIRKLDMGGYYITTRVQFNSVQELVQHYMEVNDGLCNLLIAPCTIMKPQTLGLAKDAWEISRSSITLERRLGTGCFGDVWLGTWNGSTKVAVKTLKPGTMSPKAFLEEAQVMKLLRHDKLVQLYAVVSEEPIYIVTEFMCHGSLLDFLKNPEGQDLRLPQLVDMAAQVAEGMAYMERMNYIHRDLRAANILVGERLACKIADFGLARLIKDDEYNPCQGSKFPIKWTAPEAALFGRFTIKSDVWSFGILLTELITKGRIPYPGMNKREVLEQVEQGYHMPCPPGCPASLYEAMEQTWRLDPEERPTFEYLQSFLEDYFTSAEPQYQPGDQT
Chain of Fibroblast growth factor receptor 4 (Homo sapiens) (P22455 22-802 limits assumed): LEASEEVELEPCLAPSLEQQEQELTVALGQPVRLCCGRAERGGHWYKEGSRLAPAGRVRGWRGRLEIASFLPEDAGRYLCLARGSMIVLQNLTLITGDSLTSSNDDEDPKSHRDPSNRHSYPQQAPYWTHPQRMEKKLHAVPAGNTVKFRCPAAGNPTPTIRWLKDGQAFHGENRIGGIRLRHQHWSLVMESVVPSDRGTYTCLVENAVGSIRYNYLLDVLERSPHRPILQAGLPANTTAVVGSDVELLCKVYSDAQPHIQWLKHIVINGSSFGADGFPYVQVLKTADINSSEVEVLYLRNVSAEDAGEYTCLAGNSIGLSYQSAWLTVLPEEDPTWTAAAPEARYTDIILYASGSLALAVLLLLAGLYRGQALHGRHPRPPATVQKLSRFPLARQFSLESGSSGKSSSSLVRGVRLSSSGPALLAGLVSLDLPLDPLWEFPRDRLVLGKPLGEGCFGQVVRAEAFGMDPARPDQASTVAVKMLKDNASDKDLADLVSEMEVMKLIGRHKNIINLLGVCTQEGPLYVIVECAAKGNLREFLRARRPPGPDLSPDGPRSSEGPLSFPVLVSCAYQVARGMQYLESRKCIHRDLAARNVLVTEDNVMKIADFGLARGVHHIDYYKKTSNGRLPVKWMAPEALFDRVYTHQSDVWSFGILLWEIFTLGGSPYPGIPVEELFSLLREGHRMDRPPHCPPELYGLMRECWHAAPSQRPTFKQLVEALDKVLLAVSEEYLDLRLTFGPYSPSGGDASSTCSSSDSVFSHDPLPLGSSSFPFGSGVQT

| SMILES | inhibition [1] [%] | inhibition [2] [%] | inhibition [3] [%] | inhibition [4] [%] | inhibition [5] [%] | inhibition [6] [%] | inhibition [7] [%] | inhibition [8] [%] | inhibition [9] [%] | inhibition [10] [%] |
| --- | --- | --- | --- | --- | --- | --- | --- | --- | --- | --- |
| Cc1ccc(Nc2ccnc(Nc3cccc(C(N)=O)c3)n2)cc1O | 3.08 | 52.6 | 72.8 | 69.9 | 97.8 | 18.8 | 64.5 | 30.1 | 16.9 | 13.1 |
| CCCN1CCCC(c2ccc(Nc3nc(Nc4cc(F)ccc4C(N)=O)c4cc[nH]c4n3)c(OC)c2)C1 (stereo not given) | 12.2 | 4.94 | 7.28 | 2.54 | 0.66 | 3.86 | 13.1 | 5.98 | -3.62 | 4.74 |
| CC(C)c1ccc(Nc2nccc(-c3cnn4ncccc34)n2)cc1 | 3.28 | 3.66 | 7.87 | 3.33 | 10.9 | 16.1 | 61.1 | 1.27 | -0.13 | 2.38 |
| COc1cccc(-n2ncc3c(N/N=C/c4ccc(S(C)(=O)=O)cc4)ncnc32)c1 | -1.16 | 28.5 | 64 | 5.44 | 18.8 | 8.26 | 27.9 | 18.6 | 1.37 | 10.6 |
| CCn1c(-c2nonc2N)nc2ccc(F)cc21 | 2.77 | 4.5 | 1.73 | 3.79 | 2.76 | 2.66 | 2.44 | -1.29 | -4.18 | 3.03 |
| N#Cc1c(NC(=O)c2ccccc2F)sc2c1CCCC2 | -0.54 | 1.26 | 1.21 | -1.64 | -1.09 | 0.49 | -1.06 | -2.89 | 0.85 | -1.29 |
| Cc1cc(O)cc(C)c1/C=C/c1cncc(C(=O)N(C)C)c1 | 2.26 | 2.92 | 9.21 | 2.21 | 3.14 | 2.14 | 2.25 | -0.23 | -2.56 | 3.45 |
| Cc1ccc(C(=O)NC2CC2)cc1-c1ccc2[nH]ncc2c1 | 0.32 | -1.47 | 1.41 | -2.04 | -1.81 | -3.48 | 0.84 | -3.02 | 2.43 | -1.74 |
| CN(C)C(=O)O[C@@H]1CN[C@@H](C#Cc2cc3ncnc(Nc4ccc(OCc5cccc(F)c5)c(Cl)c4)c3s2)C1 | 0.26 | 4.03 | 8.75 | -0.77 | 1.01 | -1.89 | -0.37 | -2.1 | 0.28 | -0.78 |
| O=S(=O)(CCOCc1ccc(-c2ccc3ncnc(Nc4ccc(OCc5cccc(F)c5)c(Cl)c4)c3c2)o1)c1ccccc1 | 0.08 | -0.06 | 2.31 | -2.31 | 0.57 | 4.16 | 2.25 | -3.61 | -0.44 | -0.84 |
| NC(=O)c1sc(-n2cnc3ccccc32)cc1OCc1ccccc1Br | 0.92 | 1.44 | 6.14 | -0.01 | 4.57 | 2.74 | 1 | -6.76 | -4.77 | 1.17 |
| c1ccc(Cc2nc3ccc(Nc4ncnc5ccccc45)cc3[nH]2)cc1 | -0.04 | 5.51 | 18.2 | 0.86 | 4.39 | 0.83 | 3.55 | 4.82 | -0.14 | 1.48 |
| NS(=O)(=O)c1ccc(NC=C2C(=O)Nc3ccc4ncsc4c32)cc1 | 11.5 | 6.25 | 36.2 | 19.3 | 67.6 | 47.7 | 85.4 | 59.9 | 63.6 | 8.88 |
| c1ccc(Nc2ncc(-c3ccccc3)o2)cc1 | 0.73 | 5.98 | 15 | 1.21 | 11.7 | 33.1 | 78.8 | 5.03 | -4.84 | 4.31 |
| N#Cc1cccc(Nc2nccc(-c3cnn4ncccc34)n2)c1 | 5.22 | 11.1 | 41.7 | 8.37 | 28.3 | 18.5 | 68 | 7.57 | 11 | 7.97 |
| [O-][S+]1CCN(Cc2ccc(-c3ccc4ncnc(Nc5ccc(OCc6ccccc6)c(Cl)c5)c4c3)o2)CC1 | -0.87 | -0.44 | 8.63 | -0.09 | 1.05 | 5.36 | 2.27 | 0.74 | -0.57 | 0.39 |
| CN(c1ccc(NC(=O)Nc2ccc(OC(F)(F)F)cc2)cc1)c1ccnc(Nc2cccc(S(N)(=O)=O)c2)n1 | 2.57 | 13.8 | 57.2 | 44.4 | 96.1 | 28.6 | 87.4 | 2.56 | -2.45 | 3.15 |

Reference: ChEMBL document CHEMBL1961873, “Compounds: GSK PKIS; Assays: Nanosyn kinase panel” (2012)
